Test results taken from the supplement of paper PMC12350171.
Where a name gives a salt, the structure may show the parent alone. Unmarked numbers belong to inactive results.

Tests used:
Conditions in all cases: 20 µM
[1] = test system: Salmonella enterica typhimurium; assay: growth AUC normalised to DMSO control (fraction of control); higher = less growth inhibition, active = hit call of the paper
Method in brief: (§1)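 Hemin and NAD were added to the medium for Haemophilus parainfluenzae. All pathogens, after two anaerobic passages, were inoculated at a starting OD578 of 0.01 into pre-reduced mGAM plates with 20 μM compound and 1% DMSO under breathable seals, and OD578 was read hourly for 24 h in three biological replicates. AUC of each growth curve was obtained with the trapezoidal rule up to the exponential-to-stationary transition and normalised to DMSO controls from the same plate.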

[2] = test system: Shigella flexneri; assay: as above
Method in brief: as §1

[3] = test system: Vibrio cholerae; assay: as above
Method in brief: as §1

[4] = test system: Yersinia pseudotuberculosis; assay: as above
Method in brief: as §1

[5] = test system: P. vulgatus RND KO; assay: growth AUC normalised to DMSO control (median) (fraction of control); higher = less growth inhibition, active = hit call of the paper
Method in brief: (§2)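 Anaerobic growth was tracked hourly at OD578 for 24 h in 96-well plates of mGAM seeded at OD578 0.01 with each approved-drug library compound at 20 μM and 1% DMSO. Strains had first been passaged twice overnight without oxygen. Three biological replicates were run. The reported median is the area under the curve, calculated by the trapezoidal rule on curves truncated at entry into stationary phase and normalised to vehicle wells on the same plate.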

[6] = test system: P. vulgatus WT; assay: as above
Method in brief: as §2

[7] = test system: S. enterica typhimurium WT; assay: as above
Method in brief: as §2

[8] = test system: S. enterica typhimurium tolC KO; assay: as above
Method in brief: as §2
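For growth AUC normalised to DMSO control (median) in this document: active when median AUC fell below 0.1.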

Row | Compound | growth AUC normalised to DMSO control [1] | growth AUC normalised to DMSO control [2] | growth AUC normalised to DMSO control [3] | growth AUC normalised to DMSO control [4] | growth AUC normalised to DMSO control [5] | growth AUC normalised to DMSO control [6] | growth AUC normalised to DMSO control [7] | growth AUC normalised to DMSO control [8]
1 | CCN(CC)C(C)CN1c2ccccc2Sc2ccccc21 (configuration not stated) [Ethopropazine hydrochloride] | 0.972 | 0.999 | 0.918 | 0.995 | 0.272 | 0.246 | 0.993 | 0.951
2 | CS(=O)(=O)Nc1ccc([N+](=O)[O-])cc1Oc1ccccc1 [Nimesulide] | 0.985 | 0.953 | 0.907 | 0.984 | 0.983 | 0.979 | 0.988 | 0.984
3 | O=C(OCC(O)CO)c1ccccc1Nc1ccnc2cc(Cl)ccc12 (configuration not stated) [Glafenine hydrochloride] | 0.981 | 0.938 | 0.88 | 0.941 | 1.01 | 0.995 | 0.997 | 0.935
4 | CO[C@H]1/C=C/O[C@@]2(C)Oc3c(C)c(O)c4c(O)c(c5c(nc6cc(C)ccn65)c4c3C2=O)NC(=O)/C(C)=C\C=C\[C@H](C)[C@H](O)[C@@H](C)[C@@H](O)[C@@H](C)[C@H](OC(C)=O)[C@@H]1C [Rifaximin] | 0.477 (active) | 0.56 (active) | 1.1 | 0.0303 (active) | 0.0137 (active) | 0.00787 (active) | 0.217 | 0.0409 (active)
5 | CC(C)NCC(O)c1ccc(NS(C)(=O)=O)cc1 (configuration not stated) [Sotalol hydrochloride] | 1 | 1.06 | 1.04 | 1.02 | 1.02 | 1.06 | 1.01 | 0.998
6 | CN1CCC(=C2c3ccccc3Sc3ccccc32)CC1 [Pimethixene maleate] | 0.988 | 0.948 | 0.853 | 1.02 | 0.812 | 0.776 | 1 | 0.956
7 | CC1(C)O[C@@H]2C[C@H]3[C@@H]4C[C@H](F)C5=CC(=O)C=C[C@]5(C)[C@H]4[C@@H](O)C[C@]3(C)[C@]2(C(=O)CO)O1 [Flunisolide] | 1.01 | 1.05 | 1.06 | 0.984 | 1.03 | 1.05 | 1 | 1.01
8 | CC(=O)N(CC(O)CO)c1c(I)c(C(=O)NCC(O)CO)c(I)c(C(=O)NCC(O)CO)c1I (configuration not stated) [Iohexol] | 0.997 | 0.968 | 0.995 | 1 | 1.01 | 0.978 | 0.999 | 1.01
9 | Cc1c(N(C)CS(=O)(=O)O)c(=O)n(-c2ccccc2)n1C [Dipyrone sodium salt] | 1.02 | 1.03 | 1.09 | 1.02 | 0.999 | 0.996 | 1.01 | 0.999
10 | COc1ccc(C(=O)NCc2cccnc2)cc1C(=O)NCc1cccnc1 [Picotamide monohydrate] | 0.989 | 0.968 | 0.992 | 0.984 | 1 | 1.01 | 0.995 | 0.998
11 | OC(CCN1CCCC1)(c1ccccc1)C1CCCCC1 (configuration not stated) [Procyclidine hydrochloride] | 0.975 | 0.953 | 0.937 | 0.984 | 0.96 | 0.941 | 1.01 | 0.983
12 | CN(C)CCOC(c1ccccc1)c1ccccc1.Cn1c(=O)c2[nH]c(Cl)nc2n(C)c1=O [Dimenhydrinate] | 0.975 | 0.984 | 0.933 | 0.982 | 1.01 | 1 | 0.988 | 0.983
13 | COc1ccc(NS(=O)(=O)c2ccc(N)cc2)nn1 [Sulfamethoxypyridazine] | 1.02 | 1.04 | 1.03 | 0.996 | 1.02 | 1.04 | 1.01 | 0.986
14 | O=c1[nH]cc(F)c(=O)[nH]1 [5-fluorouracil] | 0.842 (active) | 0.745 (active) | 0.942 | 0.927 | 0.0695 (active) | 0.0782 (active) | 0.809 | 0.806
15 | COc1ccc2cc(CCC(C)=O)ccc2c1 [Nabumetone] | 1.03 | 0.998 | 0.929 | 0.999 | 0.99 | 1 | 1 | 0.963
16 | C[C@]12CC[C@@H]3c4ccc(O)cc4CC[C@H]3[C@@H]1CCC2=O [Estrone] | 0.984 | 0.96 | 0.0258 (active) | 0.975 | 0.977 | 0.964 | 0.999 | 0.974
17 | Nc1nc2c(ncn2COCCO)c(=O)[nH]1 [Acyclovir] | 1.01 | 1.01 | 1.01 | 0.995 | 1.05 | 1.02 | 1 | 1
18 | CN1CCc2c(c3ccccc3n2Cc2ccccc2)C1 [Mebhydroline 1,5-naphtalenedisulfonate] | 0.985 | 0.96 | 0.922 | 0.702 | 0.948 | 0.971 | 0.979 | 0.977
19 | COc1ccc([C@@H]2Sc3ccccc3N(CCN(C)C)C(=O)[C@@H]2OC(C)=O)cc1 [Diltiazem hydrochloride] | 0.998 | 0.969 | 1 | 1.01 | 0.99 | 1 | 0.995 | 0.973
20 | Cc1cc2c(s1)Nc1ccccc1N=C2N1CCN(C)CC1 [Olanzapine] | 0.997 | 0.996 | 0.997 | 1.01 | 1.03 | 1.03 | 1.02 | 0.994
21 | O=C(O)CCC(=O)Nc1ccc(S(=O)(=O)Nc2nccs2)cc1 [Succinylsulfathiazole] | 1 | 0.997 | 0.999 | 1 | 1 | 1.05 | 1 | 0.994
22 | CCOC(=O)NNc1nncc2ccccc12 [Todralazine hydrochloride] | 1.01 | 1.01 | 0.99 | 1.01 | 1.01 | 0.999 | 1.01 | 1.02
23 | Nc1ncnc2c1ncn2[C@@H]1O[C@H](CO)[C@@H](O)[C@@H]1O [Vidarabine] | 0.988 | 0.984 | 0.975 | 0.829 | 0.971 | 0.977 | 0.99 | 0.995
24 | C[C@H](CCC(=O)O)[C@H]1CC[C@H]2[C@@H]3[C@@H](O)C[C@@H]4C[C@H](O)CC[C@]4(C)[C@H]3CC[C@]12C [Urosiol] | 0.971 | 1.02 | 1.04 | 1.01 | 1.02 | 1.02 | 1 | 1.01
25 | CO/N=C(\C(=O)N[C@@H]1C(=O)N2C(C(=O)O)=C(COC(C)=O)CS[C@H]12)c1csc(N)n1 [Cefotaxime sodium salt] | 0.00568 (active) | 0.0409 (active) | 0.0691 (active) | 0.0555 (active) | 0.00835 (active) | 0.0141 (active) | 0.00974 (active) | 0.00366 (active)
26 | CC(=O)N(CC(O)CN(C(C)=O)c1c(I)c(C(=O)NCC(O)CO)c(I)c(C(=O)NCC(O)CO)c1I)c1c(I)c(C(=O)NCC(O)CO)c(I)c(C(=O)NCC(O)CO)c1I (configuration not stated) [Iodixanol] | 0.977 | 0.943 | 0.99 | 0.977 | 1 | 0.98 | 0.996 | 1
27 | CCc1cccc(CC)c1NC(=O)CN(CC(=O)O)CC(=O)O [Etifenin] | 0.985 | 0.99 | 0.989 | 0.999 | 0.998 | 1.01 | 1 | 0.993
28 | NC[C@H]1O[C@H](O[C@H]2[C@H](O[C@@H]3O[C@H](CO)[C@@H](O)[C@H]3O)[C@@H](O)[C@H](N)C[C@@H]2N)[C@H](N)[C@@H](O)[C@@H]1O [Ribostamycin sulfate salt] | 0.981 | 0.918 | 0.974 | 0.995 | 0.988 | 0.986 | 0.98 | 0.99
29 | CCCCOc1cc(C(=O)NCCN(CC)CC)c2ccccc2n1 [Dibucaine] | 1 | 1.03 | 1.03 | 1.05 | 1.04 | 1.01 | 1.01 | 0.993
